Here are results for 40 compounds from PubChem BioAssay (NCATS).

Where “and” joins values, the source holds several entries; their conditions need not be identical. Equal entries are not always repeated. Inconclusive results are not listed. Calls of active or inactive are those of the source. Calls come from the whole dose curve; as a rule, active = well fitted cell-killing curve with a large enough effect; inconclusive = small, poorly fitted or top-dose-only effect; inactive = flat fitted curve, though single readings scatter.

A short description of the test: Cellular viability qHTS for adrenocortical cancer (ACC) cell line NCI-H295R (AID 1963990).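 For activity change, negative = viability loss: 0% = DMSO only wells and -100% = full killing with cytotoxic reference compound.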 Note: nearly all actives have a fitted effect of over 60% in size. The settings on record: CellTiter-Glo ATP luminescence, 48 h; series mostly up to 46.1 µM; activity change, negative = viability loss: at the top concentration. Summed up:
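CellTiter-Glo ATP luminescence, read 48 h after compound addition, measured viability of NCI-H295R adrenocortical cells grown serum-free with ITS. Final concentrations spanned up to 46 uM. Data normalized to DMSO and doxorubicin, fitted for IC50 and maximal response.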
On the technique in general: Quantitative high-throughput screening tests each substance at several concentrations.
For `C/C=C/c1ccc(O)c(OC)c1`, the “activity change, negative = viability loss” value is -8.31% (inactive).

On to `CC(COc1ccccc1)NC(C)C(O)c1ccc(O)cc1` (stereo not given), for which the “activity change, negative = viability loss” value is 1.17% (inactive).

On to `CCN(CC)CCOC(=O)C(c1ccccc1)C1CCCCC1` (stereo not given), for which the “activity change, negative = viability loss” value was -21.8% (inactive).

Turning to `CC(C)Nc1cccnc1N1CCN(C(=O)c2cc3cc(NS(C)(=O)=O)ccc3[nH]2)CC1`, the “activity change, negative = viability loss” value is -2.37% (inactive).

As for `CCNC(=O)Nc1ncc(-c2cc(-c3c(C)cc(OC)cc3C)nc(-c3cnccn3)n2)s1`, the “activity change, negative = viability loss” value was -1.21% (inactive).

Consider `CC(=O)Oc1cc(C(C)C)c(OCCN(C)C)cc1C`, for which the “activity change, negative = viability loss” value is -0.719% (inactive).

As to `Nc1ccc(C(=O)NCC(=O)O)cc1`, the “activity change, negative = viability loss” value is -4.67% (inactive).

As for `Cc1ccc2cc(-c3c(C)ccc(C(=O)c4c(-c5ccccc5)n(C)n(-c5ccccc5)c4=O)c3N)ccc2n1`, the “activity change, negative = viability loss” value is 2.37% (inactive).

Consider `C[C@]12CCC(=O)C=C1CC[C@@H]1[C@@H]2[C@@H](O)C[C@@]2(C)[C@H]1CC[C@]2(O)C(=O)COC(=O)CCC(=O)O`, for which the “activity change, negative = viability loss” value is -26.4% (inactive).

For the compound `CC(C)(O)CC[C@@H](O)[C@](C)(O)[C@H]1CC[C@@]2(O)C3=CC(=O)[C@@H]4C[C@@H](O)[C@@H](O)C[C@]4(C)[C@H]3CC[C@]12C`, the “activity change, negative = viability loss” value is 5.56% (inactive).

Turning to `CCCCOC(=O)CC(CC(=O)OCCCC)(OC(C)=O)C(=O)OCCCC`, the “activity change, negative = viability loss” value was -27.3% (inactive).

Regarding `COC(C)(C)CCn1nc(Nc2c(C)cccc2C)c2cnc(Nc3ccc(OCCN4CCCC4)c(F)c3)nc21`, the Potency is 3980 nM (active).

With `CC(=O)[C@]1(O)Cc2c(O)c3c(c(O)c2[C@@H](O[C@H]2C[C@H](N)[C@H](O)[C@H](C)O2)C1)C(=O)c1ccccc1C3=O`, the Potency was 1.84 µM (active) and 2.24 µM (active).

On to `COc1ccc(S(=O)(=O)N2CCc3cccc(-c4ccncc4)c32)cc1`, for which the Potency is 158 nM (active).

In the case of `C[C@]12CCC3=C4CCC(=O)C=C4CC[C@H]3[C@@H]1CC[C@@]2(O)CC#N`, the “activity change, negative = viability loss” value was 3.83% (inactive).

For `C=C1C[C@H]2C=Nc3cc(OCCCOc4cc5c(cc4OC)C(=O)N4CC(=C)C[C@H]4C=N5)c(OC)cc3C(=O)N2C1`, the Potency is 100 nM (active).

For `NCC1CCC(C(=O)Oc2ccc(CCC(=O)O)cc2)CC1` (stereo not given), the “activity change, negative = viability loss” value was 10.7% (inactive).

As for `CN(C)CCOc1ccc(-c2nc(-c3ccc4c(c3)CC/C4=N\O)c(-c3ccncc3)[nH]2)cc1`, the Potency was 28200 nM (active).

Consider `CC(C)Oc1ccc(-c2nn([C@@H](C)c3oc4ccc(F)cc4c(=O)c3-c3cccc(F)c3)c3ncnc(N)c23)cc1F`, for which the “activity change, negative = viability loss” value was -19.4% (inactive).

Turning to `CCCCCN(CCCOC)C(=O)C(CCC(=O)O)NC(=O)c1ccc(Cl)c(Cl)c1` (stereo not given), the “activity change, negative = viability loss” value was -15.3% (inactive).

For the compound `CCC(CC)CC1(C(=O)Nc2ccccc2SC(=O)C(C)C)CCCCC1`, the “activity change, negative = viability loss” value was 10.1% (inactive).

On to `Cc1nc2cccc(N)c2c(=O)n1C1CCC(=O)NC1=O` (stereo not given), for which the “activity change, negative = viability loss” value was -18.4% (inactive).

Regarding `c1ccc(CN(CC2=NCCN2)c2ccccc2)cc1`, the “activity change, negative = viability loss” value was -0.0998% (inactive).

With `COc1ccc(S(=O)(=O)Nc2cc(-c3csc(C#N)c3)ccc2C)cc1`, the Potency was 79.4 nM (active).

With `CN1C(=O)N[C@H](Cc2c[nH]c3c(Cl)cccc23)C1=O`, the “activity change, negative = viability loss” value was -5.47% (inactive).

On to `CC[C@@H](C)Nc1cc(C(=O)NC2CC3CCC(C2)N3c2ccc(C(=O)C3CC3)cn2)c(C)cc1C(N)=O` (stereo not given in full), for which the Potency is 355 nM (active).

`C[C@@H]1N=C(N)NC(N(C)C)=N1`: the “activity change, negative = viability loss” value was 10.5% (inactive).

Turning to `NCC1CCC(C(=O)O)CC1` (stereo not given), the “activity change, negative = viability loss” value was 8.43% [at 20 µM] (inactive).

For the compound `O=C(OCCN1CCOCC1)c1cccnc1Nc1cccc(C(F)(F)F)c1`, the “activity change, negative = viability loss” value was -21.5% (inactive).

With `NC(=O)c1ncn([C@@H]2O[C@H](CO)[C@@H](O)[C@H]2O)c1N`, the Potency result was “inactive”.

In the case of `CO/N=C(\C(=O)O)c1csc(NC(=O)CCl)n1`, the “activity change, negative = viability loss” value was -0.0451% (inactive).

For `O=C1CC(c2c[nH]c3ccc(F)cc23)C(=O)N1` (stereo not given), the “activity change, negative = viability loss” value is -0.142% (inactive).

As to `COc1cc(C(=O)NC(N)=Nc2ccc(C)c(NC(=O)c3ccc(-c4ccccc4)cc3)c2)cc(OC)c1OC`, the Potency was 10000 nM (active).

In the case of `CC1(C)OC(=O)NC1=O`, the “activity change, negative = viability loss” value was 15.3% (inactive).

On to `CC[C@]12C=CCN3CC[C@@]4(c5cc([C@@]6(C(=O)OC)C[C@H]7C[C@@H](C(C)(F)F)CN(Cc8c6[nH]c6ccccc86)C7)c(OC)cc5N(C)[C@H]4[C@@](O)(C(=O)OC)[C@@H]1OC(C)=O)[C@@H]32`, for which the Potency is 548 nM (active).

Turning to `Cc1ccc(S(=O)(=O)Cc2nc(-c3ccc(C(=O)NCc4cccnc4)cc3)oc2C)cc1`, the Potency is 50.1 nM (active).

On to `CC1=C(C/C=C(\C)CCC[C@H](C)CCC[C@H](C)CCCC(C)C)C(=O)c2ccccc2C1=O`, for which the “activity change, negative = viability loss” value is -11.7% (inactive).

As for `O=C1OC(OC(=O)c2cccnc2Nc2cccc(C(F)(F)F)c2)c2ccccc21` (stereo not given), the “activity change, negative = viability loss” value is -27.8% (inactive).

With `CC(C)(C)c1ccc(O)c(O)c1`, the Potency is 8910 nM (active).

For the compound `CC(=O)OCC(=O)[C@@]1(O)CC[C@H]2[C@@H]3CCC4=CC(=O)CC[C@]4(C)[C@H]3C(=O)C[C@@]21C`, the Potency entry is “inactive”.
